The record followed here is PMC7862700, “An all-to-all approach to the identification of sequence-specific readers for epigenetic DNA modifications on cytosine”.

Holding throughout (test): DAPPL (digital affinity profiling via proximity ligation, sequencing); 10 mM Tris-HCl pH 7.5, 50 mM NaCl, 1 mM DTT, 4% glycerol, room temperature, 30 min; GST-TFs on glutathione beads, 16-mer random dsDNA library, 0.1% formaldehyde crosslink after washing; high values mean tight binding
The target of one assay is T1, FEV (Homo sapiens, UniProt Q99581 1-238).
T1 sequence: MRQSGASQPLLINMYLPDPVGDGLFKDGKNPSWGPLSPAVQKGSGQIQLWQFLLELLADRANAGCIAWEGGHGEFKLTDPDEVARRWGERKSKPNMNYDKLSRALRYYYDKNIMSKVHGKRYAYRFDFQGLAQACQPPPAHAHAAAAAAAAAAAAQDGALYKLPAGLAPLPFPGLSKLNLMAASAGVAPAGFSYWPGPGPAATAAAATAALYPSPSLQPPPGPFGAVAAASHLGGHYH
Conditions: protein: recombinant; tags: N-terminal GST; dsDNA, one strand shown. In outline: (§1)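 Binding signal is given per hexamer as its read frequency for a factor divided by its frequency in the tag-only sample. GST-fused human transcription factors were expressed in yeast, captured on glutathione beads, barcoded with DNA and pooled with that sample, then incubated with 200 nmole of a 16-mer random double-stranded DNA library in Tris/NaCl/DTT/glycerol buffer for 30 min at room temperature. The pools were then washed, crosslinked, proximity-ligated, amplified by PCR and sequenced on an Illumina NextSeq500.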

The target of another assay is ETV5 (Homo sapiens, UniProt P41161 1-510). Conditions: protein: recombinant; tags: N-terminal GST; dsDNA, one strand shown. The procedure, abridged:
as §1

For a further assay, the target named is HSF1 (Homo sapiens, UniProt Q00613 1-529). Conditions: protein: recombinant; tags: N-terminal GST; chain copies: 3; dsDNA, one strand shown. The procedure, abridged:
as §1

Another assay has as its target T2, SPIC (Homo sapiens, UniProt Q8N5J4 1-248).
T2 sequence: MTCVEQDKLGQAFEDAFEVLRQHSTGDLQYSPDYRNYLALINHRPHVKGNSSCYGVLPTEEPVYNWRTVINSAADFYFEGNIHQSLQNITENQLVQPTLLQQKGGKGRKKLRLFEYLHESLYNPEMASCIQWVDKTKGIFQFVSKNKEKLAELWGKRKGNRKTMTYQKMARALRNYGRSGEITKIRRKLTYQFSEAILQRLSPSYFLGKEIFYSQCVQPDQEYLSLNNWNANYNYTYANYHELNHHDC
Conditions: protein: recombinant; tags: N-terminal GST; dsDNA, one strand shown. In outline:
as §1

Another assay addresses ELF4 (Homo sapiens, UniProt Q99607 1-663). The note with it: protein: recombinant; tags: N-terminal GST; dsDNA, one strand shown. The procedure, abridged: as §1
The next assay concerns the target T3, ELK4 (Homo sapiens, UniProt P28324-2 1-405).
T3 sequence: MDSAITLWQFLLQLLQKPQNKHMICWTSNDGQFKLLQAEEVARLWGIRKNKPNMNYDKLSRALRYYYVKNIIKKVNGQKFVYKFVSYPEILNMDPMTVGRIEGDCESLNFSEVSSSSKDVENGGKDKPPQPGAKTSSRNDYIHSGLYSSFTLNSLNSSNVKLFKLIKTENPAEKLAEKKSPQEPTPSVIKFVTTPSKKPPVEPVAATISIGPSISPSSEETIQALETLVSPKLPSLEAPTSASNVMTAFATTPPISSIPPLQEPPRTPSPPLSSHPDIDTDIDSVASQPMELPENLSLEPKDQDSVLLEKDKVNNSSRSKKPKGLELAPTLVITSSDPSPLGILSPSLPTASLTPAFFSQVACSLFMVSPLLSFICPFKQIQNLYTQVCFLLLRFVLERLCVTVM
Conditions: protein: recombinant; tags: N-terminal GST; dsDNA, one strand shown. The procedure, abridged:
as §1

In a further assay the target is T4, ETV2 (Homo sapiens, UniProt O00321 1-342).
T4 sequence: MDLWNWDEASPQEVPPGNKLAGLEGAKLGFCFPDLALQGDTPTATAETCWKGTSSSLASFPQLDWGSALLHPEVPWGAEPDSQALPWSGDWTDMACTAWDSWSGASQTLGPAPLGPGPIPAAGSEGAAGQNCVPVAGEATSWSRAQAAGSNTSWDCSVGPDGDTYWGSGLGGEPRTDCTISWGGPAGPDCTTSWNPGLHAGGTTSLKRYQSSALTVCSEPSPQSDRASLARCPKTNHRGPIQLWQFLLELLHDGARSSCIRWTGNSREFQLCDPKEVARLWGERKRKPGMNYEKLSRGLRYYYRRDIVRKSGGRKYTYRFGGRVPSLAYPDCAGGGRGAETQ
Conditions: protein: recombinant; tags: N-terminal GST; dsDNA, one strand shown. In outline:
as §1

For the next assay, the target named is T5, ELF3 (Homo sapiens, UniProt P78545 1-371).
T5 sequence: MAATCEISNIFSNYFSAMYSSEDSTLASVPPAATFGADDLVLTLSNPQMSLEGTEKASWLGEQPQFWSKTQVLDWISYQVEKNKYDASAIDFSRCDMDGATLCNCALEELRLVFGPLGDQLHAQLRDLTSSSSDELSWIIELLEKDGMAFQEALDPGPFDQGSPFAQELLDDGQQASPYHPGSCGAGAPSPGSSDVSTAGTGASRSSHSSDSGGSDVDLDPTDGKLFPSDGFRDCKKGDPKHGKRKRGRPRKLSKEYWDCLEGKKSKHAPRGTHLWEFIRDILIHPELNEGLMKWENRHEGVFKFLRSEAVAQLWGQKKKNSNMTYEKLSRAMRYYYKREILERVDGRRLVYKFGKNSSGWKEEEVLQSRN
Conditions: protein: recombinant; tags: N-terminal GST; dsDNA, one strand shown. The procedure, abridged:
as §1

The target in the next assay is CRX (Homo sapiens, UniProt O43186 1-299). Conditions: protein: recombinant; tags: N-terminal GST; dsDNA, one strand shown. The procedure, abridged: as §1
A further assay deals with ETV1 (Homo sapiens, UniProt P50549 1-477). The note with it: protein: recombinant; tags: N-terminal GST; dsDNA, one strand shown. The procedure, abridged: as §1
The next assay deals with T6, ERF (Homo sapiens, UniProt P50548 1-548).
T6 sequence: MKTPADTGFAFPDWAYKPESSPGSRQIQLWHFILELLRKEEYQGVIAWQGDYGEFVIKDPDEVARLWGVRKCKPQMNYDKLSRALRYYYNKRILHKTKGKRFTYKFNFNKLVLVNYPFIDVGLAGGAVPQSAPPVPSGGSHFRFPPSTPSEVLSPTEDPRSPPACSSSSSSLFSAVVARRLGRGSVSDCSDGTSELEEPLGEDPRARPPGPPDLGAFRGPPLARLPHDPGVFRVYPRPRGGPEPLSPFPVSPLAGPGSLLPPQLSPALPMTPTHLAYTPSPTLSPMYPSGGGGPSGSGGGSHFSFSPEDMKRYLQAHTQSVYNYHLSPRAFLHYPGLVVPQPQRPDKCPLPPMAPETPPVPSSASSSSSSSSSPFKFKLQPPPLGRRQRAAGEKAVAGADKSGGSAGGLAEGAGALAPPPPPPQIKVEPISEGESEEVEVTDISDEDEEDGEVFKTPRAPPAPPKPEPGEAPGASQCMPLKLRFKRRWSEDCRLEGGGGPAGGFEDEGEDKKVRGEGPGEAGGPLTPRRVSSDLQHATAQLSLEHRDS
Conditions: protein: recombinant; tags: N-terminal GST; dsDNA, one strand shown. The procedure, abridged: as §1

In a further assay the target is T7, ETV3L (Homo sapiens, UniProt Q6ZN32 1-361).
T7 sequence: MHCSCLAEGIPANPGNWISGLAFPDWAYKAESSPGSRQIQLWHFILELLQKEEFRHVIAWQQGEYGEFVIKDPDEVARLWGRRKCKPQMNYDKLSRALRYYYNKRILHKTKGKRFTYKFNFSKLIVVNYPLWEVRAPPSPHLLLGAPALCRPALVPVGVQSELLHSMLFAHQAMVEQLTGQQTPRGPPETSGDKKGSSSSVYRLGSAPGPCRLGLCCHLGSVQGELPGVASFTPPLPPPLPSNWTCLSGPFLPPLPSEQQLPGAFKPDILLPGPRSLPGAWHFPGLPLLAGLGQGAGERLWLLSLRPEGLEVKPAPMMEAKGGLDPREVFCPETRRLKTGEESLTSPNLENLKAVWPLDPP
Conditions: protein: recombinant; tags: N-terminal GST; dsDNA, one strand shown. In outline:
as §1

The target of another assay is T8, ETS2 (Homo sapiens, UniProt P15036 1-469).
T8 sequence: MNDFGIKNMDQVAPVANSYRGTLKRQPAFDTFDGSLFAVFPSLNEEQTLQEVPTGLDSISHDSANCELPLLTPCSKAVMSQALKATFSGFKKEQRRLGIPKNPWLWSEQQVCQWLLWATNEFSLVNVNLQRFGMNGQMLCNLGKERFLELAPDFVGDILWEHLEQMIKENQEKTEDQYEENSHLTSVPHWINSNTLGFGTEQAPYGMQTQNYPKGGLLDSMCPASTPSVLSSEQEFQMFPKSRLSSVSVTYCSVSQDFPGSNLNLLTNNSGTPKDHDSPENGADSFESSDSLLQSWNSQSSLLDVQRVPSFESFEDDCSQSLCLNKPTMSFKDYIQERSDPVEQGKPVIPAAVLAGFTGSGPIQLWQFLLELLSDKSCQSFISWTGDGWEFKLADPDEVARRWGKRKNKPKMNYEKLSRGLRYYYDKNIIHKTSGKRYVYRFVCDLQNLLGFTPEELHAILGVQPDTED
Conditions: protein: recombinant; tags: N-terminal GST; dsDNA, one strand shown. The procedure, abridged:
as §1

Another assay concerns the target T9, SPDEF (Homo sapiens, UniProt O95238 1-335).
T9 sequence: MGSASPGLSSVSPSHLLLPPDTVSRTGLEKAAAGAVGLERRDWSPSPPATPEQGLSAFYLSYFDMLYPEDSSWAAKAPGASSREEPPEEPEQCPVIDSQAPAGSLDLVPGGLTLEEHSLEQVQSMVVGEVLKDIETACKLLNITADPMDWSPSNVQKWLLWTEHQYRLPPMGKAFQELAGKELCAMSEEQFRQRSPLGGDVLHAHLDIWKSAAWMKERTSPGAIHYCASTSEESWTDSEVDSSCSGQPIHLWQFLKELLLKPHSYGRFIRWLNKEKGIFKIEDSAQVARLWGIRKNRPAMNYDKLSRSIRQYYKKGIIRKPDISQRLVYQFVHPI
The note with it: protein: recombinant; tags: N-terminal GST; dsDNA, one strand shown. The procedure, abridged:
as §1

The next assay deals with T10, ETV7 (Homo sapiens, UniProt Q9Y603 1-341).
T10 sequence: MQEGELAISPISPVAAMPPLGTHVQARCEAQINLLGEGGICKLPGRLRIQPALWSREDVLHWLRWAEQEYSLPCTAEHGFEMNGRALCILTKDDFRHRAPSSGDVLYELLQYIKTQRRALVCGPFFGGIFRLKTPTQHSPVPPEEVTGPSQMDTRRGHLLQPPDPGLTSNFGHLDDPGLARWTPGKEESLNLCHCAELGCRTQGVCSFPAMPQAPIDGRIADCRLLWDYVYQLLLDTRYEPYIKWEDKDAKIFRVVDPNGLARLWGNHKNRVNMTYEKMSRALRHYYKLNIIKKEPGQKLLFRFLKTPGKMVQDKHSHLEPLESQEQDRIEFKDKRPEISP
Conditions: protein: recombinant; tags: N-terminal GST; dsDNA, one strand shown. The procedure, abridged:
as §1

The target in another assay is T11, ELF5 (Homo sapiens, UniProt Q9UKW6-2 1-255).
T11 sequence: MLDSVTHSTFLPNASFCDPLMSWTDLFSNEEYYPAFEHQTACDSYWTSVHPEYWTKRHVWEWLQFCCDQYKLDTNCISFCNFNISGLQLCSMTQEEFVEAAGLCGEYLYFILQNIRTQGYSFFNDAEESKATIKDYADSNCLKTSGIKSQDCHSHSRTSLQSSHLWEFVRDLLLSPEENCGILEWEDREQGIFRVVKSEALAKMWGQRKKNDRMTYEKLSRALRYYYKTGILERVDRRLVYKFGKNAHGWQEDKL
The note with it: protein: recombinant; tags: N-terminal GST; dsDNA, one strand shown. The procedure, abridged: as §1

The next assay deals with T12, ETV3 (Homo sapiens, UniProt P41162-2 1-143).
T12 sequence: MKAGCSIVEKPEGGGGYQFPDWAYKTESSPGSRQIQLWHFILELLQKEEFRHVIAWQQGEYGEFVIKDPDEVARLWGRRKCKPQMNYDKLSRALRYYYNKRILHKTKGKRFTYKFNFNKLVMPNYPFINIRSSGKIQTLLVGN
Conditions: protein: recombinant; tags: N-terminal GST; dsDNA, one strand shown. The procedure, abridged: as §1

Another assay concerns the target ETV6 (Homo sapiens, UniProt P41212 1-452). Conditions: protein: recombinant; tags: N-terminal GST; dsDNA, one strand shown. In outline: as §1

Chain of ETV1 (P50549 whole entry): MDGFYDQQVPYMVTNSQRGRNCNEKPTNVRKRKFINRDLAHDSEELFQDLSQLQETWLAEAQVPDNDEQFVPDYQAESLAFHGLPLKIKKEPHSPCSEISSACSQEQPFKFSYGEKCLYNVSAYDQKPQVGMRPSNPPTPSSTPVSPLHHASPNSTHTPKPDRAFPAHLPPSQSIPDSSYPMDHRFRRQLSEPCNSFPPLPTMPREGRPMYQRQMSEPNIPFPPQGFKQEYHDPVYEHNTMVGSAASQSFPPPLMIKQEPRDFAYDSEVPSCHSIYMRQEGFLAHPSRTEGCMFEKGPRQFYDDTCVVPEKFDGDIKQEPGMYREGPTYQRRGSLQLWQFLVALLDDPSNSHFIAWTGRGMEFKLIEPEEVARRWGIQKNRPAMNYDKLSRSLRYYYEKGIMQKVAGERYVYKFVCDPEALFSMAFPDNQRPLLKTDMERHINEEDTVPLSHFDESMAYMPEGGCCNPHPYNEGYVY
Chain of HSF1 (Q00613 whole entry): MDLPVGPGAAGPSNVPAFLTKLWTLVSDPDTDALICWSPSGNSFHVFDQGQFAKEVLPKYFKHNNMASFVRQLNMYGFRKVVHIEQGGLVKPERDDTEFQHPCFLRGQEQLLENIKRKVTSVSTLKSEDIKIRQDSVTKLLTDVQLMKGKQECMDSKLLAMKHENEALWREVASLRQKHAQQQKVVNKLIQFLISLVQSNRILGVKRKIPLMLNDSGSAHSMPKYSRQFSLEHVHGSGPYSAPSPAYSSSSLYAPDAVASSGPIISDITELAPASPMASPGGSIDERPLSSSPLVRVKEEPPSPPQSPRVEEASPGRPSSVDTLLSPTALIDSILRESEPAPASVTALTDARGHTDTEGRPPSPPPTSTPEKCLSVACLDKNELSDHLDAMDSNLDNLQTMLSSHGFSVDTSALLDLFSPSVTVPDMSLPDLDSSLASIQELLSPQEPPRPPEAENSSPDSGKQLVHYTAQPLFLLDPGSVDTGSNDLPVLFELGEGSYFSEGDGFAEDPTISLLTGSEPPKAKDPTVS
Chain of ETV6 (P41212 whole entry): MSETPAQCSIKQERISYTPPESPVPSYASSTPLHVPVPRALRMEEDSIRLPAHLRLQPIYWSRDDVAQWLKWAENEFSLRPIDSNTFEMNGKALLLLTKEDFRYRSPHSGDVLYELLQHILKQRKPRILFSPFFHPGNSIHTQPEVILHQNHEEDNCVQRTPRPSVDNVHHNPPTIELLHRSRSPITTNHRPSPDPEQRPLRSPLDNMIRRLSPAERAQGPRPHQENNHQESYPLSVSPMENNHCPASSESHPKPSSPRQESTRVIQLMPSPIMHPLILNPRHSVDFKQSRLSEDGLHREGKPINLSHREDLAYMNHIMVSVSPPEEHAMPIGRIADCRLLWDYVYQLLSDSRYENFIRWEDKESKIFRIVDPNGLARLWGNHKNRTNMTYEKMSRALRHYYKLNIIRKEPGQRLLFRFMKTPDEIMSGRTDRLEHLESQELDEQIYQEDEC
Chain of CRX (O43186 whole entry): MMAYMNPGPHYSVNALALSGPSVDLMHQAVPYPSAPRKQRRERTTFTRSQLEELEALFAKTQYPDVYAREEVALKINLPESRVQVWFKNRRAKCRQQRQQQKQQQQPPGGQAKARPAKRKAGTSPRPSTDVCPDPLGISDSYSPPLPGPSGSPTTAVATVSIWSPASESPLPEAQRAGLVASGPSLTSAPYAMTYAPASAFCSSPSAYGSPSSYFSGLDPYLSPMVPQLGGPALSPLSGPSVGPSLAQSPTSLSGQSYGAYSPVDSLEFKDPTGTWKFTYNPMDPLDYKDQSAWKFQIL
Chain of ETV5 (P41161 whole entry): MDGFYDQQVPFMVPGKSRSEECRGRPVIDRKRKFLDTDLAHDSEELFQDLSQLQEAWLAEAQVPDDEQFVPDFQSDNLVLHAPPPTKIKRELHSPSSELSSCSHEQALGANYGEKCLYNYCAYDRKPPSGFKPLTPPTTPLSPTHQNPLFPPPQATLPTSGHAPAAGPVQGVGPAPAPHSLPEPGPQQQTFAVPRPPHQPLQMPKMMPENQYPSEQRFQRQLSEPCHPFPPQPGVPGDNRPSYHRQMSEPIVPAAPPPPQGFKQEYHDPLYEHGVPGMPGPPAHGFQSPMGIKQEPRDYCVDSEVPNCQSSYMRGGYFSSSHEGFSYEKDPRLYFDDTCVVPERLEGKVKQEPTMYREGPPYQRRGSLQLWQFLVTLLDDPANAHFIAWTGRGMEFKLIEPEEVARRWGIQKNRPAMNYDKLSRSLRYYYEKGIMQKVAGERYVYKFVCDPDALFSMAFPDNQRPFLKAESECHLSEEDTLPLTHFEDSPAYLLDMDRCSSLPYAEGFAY
Chain of ELF4 (Q99607 whole entry): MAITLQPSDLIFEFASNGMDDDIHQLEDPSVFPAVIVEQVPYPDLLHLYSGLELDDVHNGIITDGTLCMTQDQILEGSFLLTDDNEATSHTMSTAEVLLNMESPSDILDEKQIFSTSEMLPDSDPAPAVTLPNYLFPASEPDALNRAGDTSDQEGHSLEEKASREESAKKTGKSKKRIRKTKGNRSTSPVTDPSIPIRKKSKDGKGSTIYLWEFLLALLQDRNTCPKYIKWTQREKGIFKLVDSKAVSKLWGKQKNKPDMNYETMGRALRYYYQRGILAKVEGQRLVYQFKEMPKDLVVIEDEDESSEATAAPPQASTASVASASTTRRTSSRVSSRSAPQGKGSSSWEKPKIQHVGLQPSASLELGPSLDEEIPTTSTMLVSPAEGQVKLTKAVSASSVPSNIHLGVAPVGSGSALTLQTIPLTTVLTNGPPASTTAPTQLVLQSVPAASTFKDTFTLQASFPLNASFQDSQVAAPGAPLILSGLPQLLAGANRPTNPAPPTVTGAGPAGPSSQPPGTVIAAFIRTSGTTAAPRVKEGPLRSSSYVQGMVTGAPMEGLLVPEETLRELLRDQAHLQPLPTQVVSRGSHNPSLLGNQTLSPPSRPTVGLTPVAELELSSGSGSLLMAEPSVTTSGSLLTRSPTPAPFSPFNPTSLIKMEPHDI

For the sequence CTTATC, the binding signal in the assay with FEV was 1.2 fold enrichment (6-mer frequency, TF over GST control); with ETV5, 1.13 fold enrichment (6-mer frequency, TF over GST control); with HSF1 it was 1.6 fold enrichment (6-mer frequency, TF over GST control); in the assay with SPIC, 1.34 fold enrichment (6-mer frequency, TF over GST control); with ELF4, 1.12 fold enrichment (6-mer frequency, TF over GST control); with ELK4, 1.18 fold enrichment (6-mer frequency, TF over GST control). In addition, the binding signal with ETV2 was 1.03 fold enrichment (6-mer frequency, TF over GST control); with ELF3, 1.14 fold enrichment (6-mer frequency, TF over GST control); in the assay with CRX, 2.44 fold enrichment (6-mer frequency, TF over GST control); with ETV1, 1.18 fold enrichment (6-mer frequency, TF over GST control); in the assay with ERF, 1.12 fold enrichment (6-mer frequency, TF over GST control); in the assay with ETV3L, 1.22 fold enrichment (6-mer frequency, TF over GST control). In addition, the binding signal is 1.12 fold enrichment (6-mer frequency, TF over GST control) with ETS2; 1.23 fold enrichment (6-mer frequency, TF over GST control) with SPDEF; 1.1 fold enrichment (6-mer frequency, TF over GST control) with ETV7; 1.17 fold enrichment (6-mer frequency, TF over GST control) in the assay with ELF5; 1.15 fold enrichment (6-mer frequency, TF over GST control) in the assay with ETV3; 1.1 fold enrichment (6-mer frequency, TF over GST control) in the assay with ETV6.
